Compounds without any hit were thinned out: in the full panel of roughly 83,000, 20% have a hit.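 Negative percent growth values reflect cell death: -40 means 40% of the cells present at the start died, and -100 means all died.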 Unmarked numbers belong to inactive results. The source made the active and inactive calls. Rule for the calls: active = growth percent below 10; inactive = the rest.

Data on 8 compounds can be found in PubChem BioAssay (NCI).

Test systems include DU-145 prostate; K-562 leukemia; MALME-3M melanoma; MDA-MB-231 breast; RXF 393 renal; SF-268 CNS; SF-295 CNS; SF-539 CNS; UACC-257 melanoma; M14 melanoma; HCT-15 colon; HT29 colon; SNB-75 CNS; SNB-19 CNS; U251 CNS; PC-3 prostate; SK-MEL-5 melanoma; UACC-62 melanoma; LOX IMVI melanoma; SK-MEL-28 melanoma.
Common to all, as to test: NCI-60 one-dose screen, 48 h (100 = growth as untreated, 0 = no growth, -100 = all killed)
What all share (conditions): 10 µM unless noted

As to `C#Cc1nc(/C=C/CCCCCCC(=O)NO)cs1`, the growth is 23.8% with DU-145 prostate; 13.1% in the assay with K-562 leukemia; 22% with MALME-3M melanoma; -31% (active) with MDA-MB-231 breast; -6.54% (active) with RXF 393 renal; 83.2% with SF-268 CNS. The growth was 82.5% in the assay with SF-295 CNS; -89.4% (active) in the assay with SF-539 CNS; 56.6% in the assay on UACC-257 melanoma; 62.4% in the assay on M14 melanoma; 77% with HCT-15 colon; 54.2% with HT29 colon. Also, the growth in the assay on SNB-75 CNS was -17.1% (active); in the assay on SNB-19 CNS, 86.1%; in the assay with U251 CNS, 63.2%; in the assay on PC-3 prostate, 72.8%; in the assay on SK-MEL-5 melanoma, 63.2%; in the assay on UACC-62 melanoma it was 45.8%. Also, the growth was -84.2% (active) in the assay on LOX IMVI melanoma and 75.4% in the assay on SK-MEL-28 melanoma.

Consider `N#C/C(=C\c1ccc(-c2ccc(Cl)c(Cl)c2)o1)C(=O)Nc1ncc(Cc2ccc(Cl)cc2)s1`, for which the growth in the assay on DU-145 prostate was 29.7%; in the assay with K-562 leukemia, 52.5%; with MALME-3M melanoma, 17.2%; in the assay with MDA-MB-231 breast it was 50%; in the assay with RXF 393 renal, 66%; with SF-268 CNS it was 34.7%. For the same compound, the growth in the assay on SF-295 CNS was 20.4%; with SF-539 CNS it was 46.7%; in the assay with UACC-257 melanoma, 78.2%; in the assay with M14 melanoma, 21.6%; in the assay on HCT-15 colon it was 13.5%; with HT29 colon it was 27.9%. In addition, the growth in the assay on SNB-75 CNS is 7.13% (active); with SNB-19 CNS it was 37.8%; in the assay on U251 CNS it was 3.74% (active); in the assay with PC-3 prostate, 36.7%; in the assay with SK-MEL-5 melanoma it was 80.4%; with UACC-62 melanoma it was 48.6%. The growth with LOX IMVI melanoma was -79.8% (active); with SK-MEL-28 melanoma, 18.2%.

With `CN1CCN(Cc2ccc(NC(=O)c3cncc(C#Cc4cnc5ccc(O[C@@H]6CCOC6)nn45)c3)cc2C(F)(F)F)CC1`, the growth with DU-145 prostate is -91.1% (active); in the assay with K-562 leukemia, -12.6% (active); in the assay on MALME-3M melanoma, -89.6% (active); in the assay on MDA-MB-231 breast, -73.2% (active); in the assay with RXF 393 renal, -79.1% (active); with SF-268 CNS it was -68.3% (active). Further, the growth is -88.5% (active) with SF-295 CNS; -89% (active) with SF-539 CNS; -74.6% (active) in the assay with UACC-257 melanoma; -86.3% (active) with M14 melanoma; -40.4% (active) in the assay with HCT-15 colon; -54.6% (active) in the assay on HT29 colon. Further, the growth with SNB-75 CNS is -98.4% (active); with SNB-19 CNS it was -48.9% (active); in the assay on U251 CNS it was -72.9% (active); in the assay on PC-3 prostate, -40.4% (active); in the assay on SK-MEL-5 melanoma, -97.4% (active); in the assay with UACC-62 melanoma, -76.3% (active). Also, the growth in the assay on LOX IMVI melanoma was -96.9% (active); in the assay on SK-MEL-28 melanoma, -82.4% (active).

As to `CCN(CC)CCOc1ccc(C(=C(C)c2ccc(OC)cc2)c2ccc(OCCN(CC)CC)cc2)cc1`, the growth is 37.8% in the assay with DU-145 prostate; -12.4% (active) with K-562 leukemia; -92.1% (active) in the assay on MALME-3M melanoma; -54.3% (active) in the assay with MDA-MB-231 breast; -77.8% (active) with RXF 393 renal; 6.51% (active) in the assay with SF-268 CNS. Besides, the growth with SF-295 CNS is -64.1% (active); in the assay with SF-539 CNS, -88.2% (active); with UACC-257 melanoma it was -67.2% (active); in the assay with M14 melanoma, -70.4% (active); in the assay with HCT-15 colon it was -27.1% (active); with HT29 colon it was -28.1% (active). The growth in the assay on SNB-75 CNS was 30.5%; in the assay with SNB-19 CNS it was 11.9%; in the assay with U251 CNS, -44.5% (active); in the assay on PC-3 prostate it was 17%; with SK-MEL-5 melanoma, -94.1% (active); in the assay with UACC-62 melanoma, -81.6% (active). The growth in the assay with LOX IMVI melanoma was -77.9% (active); in the assay with SK-MEL-28 melanoma it was -83.7% (active).

Take `CCCCCCOC(=O)c1cc(-c2ccc(F)cc2)nc2ccccc12`: the growth with DU-145 prostate is 105%; in the assay with K-562 leukemia, 101%; with MALME-3M melanoma it was 97.1%; in the assay on MDA-MB-231 breast it was 85.6%; in the assay with RXF 393 renal, 96.8%; in the assay with SF-268 CNS, 96.1%. The growth in the assay with SF-295 CNS was 98%; with SF-539 CNS it was 99.9%; with UACC-257 melanoma it was 99.1%; in the assay with M14 melanoma, 96.9%; with HCT-15 colon it was 94.8%; in the assay with HT29 colon it was 96.3%. Further, the growth in the assay with SNB-75 CNS is 69.9%; with SNB-19 CNS, 92.6%; in the assay on U251 CNS it was 101%; with PC-3 prostate, 94.2%; in the assay with SK-MEL-5 melanoma it was 99.7%; in the assay with UACC-62 melanoma it was 79%. Also, the growth is 91.3% in the assay with LOX IMVI melanoma and 107% in the assay with SK-MEL-28 melanoma.

On to `CCCCN1C(=O)/C(=c2\sc3n(c2=O)C2C(NN=3)N(CC)C(=O)N2CC)c2cc(C)ccc21` (stereo not given), for which the growth was 98.7% in the assay with DU-145 prostate; 79.8% in the assay on K-562 leukemia; 89.3% with MALME-3M melanoma; 79.5% in the assay on MDA-MB-231 breast; 61.2% in the assay on RXF 393 renal; 87% in the assay on SF-268 CNS. Moreover, the growth with SF-295 CNS was 99.6%; in the assay with SF-539 CNS, 67%; with UACC-257 melanoma it was 98.7%; with M14 melanoma it was 107%; in the assay on HCT-15 colon, 86.2%; with HT29 colon, 102%. Further, the growth in the assay on SNB-75 CNS is 87.9%; in the assay on SNB-19 CNS, 93.3%; in the assay with U251 CNS, 98.3%; in the assay with PC-3 prostate it was 95.8%; in the assay with SK-MEL-5 melanoma it was 92.8%; in the assay with UACC-62 melanoma it was 71.6%. Further, the growth in the assay with LOX IMVI melanoma was 78.8%; in the assay on SK-MEL-28 melanoma, 102%.

With `O=C(CSc1nc2ccccc2c(=O)n1-c1ccccc1)N/N=C/c1ccc(Oc2ccc(Cl)cc2)cc1`, the growth in the assay on DU-145 prostate is 38.4%; in the assay with K-562 leukemia, 61.2%; in the assay on MALME-3M melanoma, 51.3%; in the assay with MDA-MB-231 breast, 49.2%; in the assay with RXF 393 renal, 42%; in the assay with SF-268 CNS, 87.1%. For the same compound, the growth with SF-295 CNS is 83.8%; with SF-539 CNS it was 68.5%; with UACC-257 melanoma, 96.9%; in the assay on M14 melanoma, 48.8%; in the assay with HCT-15 colon it was 60.8%; in the assay with HT29 colon, 59.1%. Besides, the growth was 60.1% with SNB-75 CNS; 33.2% in the assay with SNB-19 CNS; 15.2% with U251 CNS; 58.7% in the assay with PC-3 prostate; 71.2% in the assay on SK-MEL-5 melanoma; 66.6% in the assay with UACC-62 melanoma. In addition, the values for the growth in the assay with LOX IMVI melanoma and in the assay on SK-MEL-28 melanoma were 14% and 62.4%, respectively.

For `COc1ccc(C(=NNS(=O)(=O)c2ccc(C)cc2)c2ccccc2)cc1OC`, the growth with DU-145 prostate was 103%; in the assay with K-562 leukemia, 94.3%; with MALME-3M melanoma it was 87.7%; in the assay with MDA-MB-231 breast it was 91.2%; in the assay with RXF 393 renal, 105%; with SF-268 CNS it was 95.5%. Besides, the growth was 87.7% in the assay with SF-295 CNS; 105% with SF-539 CNS; 96.5% in the assay on UACC-257 melanoma; 102% with M14 melanoma; 96.6% in the assay on HCT-15 colon; 103% in the assay with HT29 colon. Besides, the growth with SNB-75 CNS was 90.4%; in the assay on SNB-19 CNS, 94.6%; with U251 CNS it was 96.1%; with PC-3 prostate, 93%; with SK-MEL-5 melanoma, 97.6%; with UACC-62 melanoma, 70.3%. Besides, the growth with LOX IMVI melanoma is 106%; in the assay on SK-MEL-28 melanoma, 108%.
